Screens deposited in PubChem by several laboratories.
An excerpt weighted towards active compounds, which were near 2.5% of everything screened.
PKA-R1A activ: PKA-R1A complex activation | P00514+P68181 | PKA-R1A dissociation, Cy5-IP20 fluorescence polarization; scaled: DMSO 0%, 113 µM cGMP 100% | activation, % at 11.4 µM | 340,000 compounds, 0.083% hits | AID 504707;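 active = percent activation above the mean of all tested compounds plus 3 SD, cut at about 19% in these data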;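 also: higher means more PKAc released from R1A so a rise in polarization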
ANO1 block: inhibitors of mouse TMEM16A calcium-activated chloride channel | HEK293 TMEM16A/YFP iodide influx fluorescence, ionomycin | normalized B-score (activity score, 25-100; higher = stronger inhibition) at 10 µM | 310,000 compounds, 1.2% hits | AID 588511;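 active = ratio plate-corrected score three or more library SD toward inhibition, starting fluorescence score within five deviations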;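 also: score derived from kinetic fluorescence span divided by baseline fluorescence per well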
PKA-R2B activ: activators of human PKA-R2B complex; 340,000 compounds, 0.079% hits; AID 504700; activation, % at 11.4 µM; PKA-R2B holoenzyme dissociation, Cy5-IP20 fluorescence polarization; R2B truncated from residue 108, S112A mutant; 0% DMSO only, 100% 113 µM cGMP;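 active = activation above a cutoff set at the mean over all compounds plus 3 SD, cut at about 18% in these data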;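 also: higher means more holoenzyme dissociation and a rise in polarization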
TMEM16A act: activates or potentiates the mouse TMEM16A chloride channel. Q8BHY3. HEK293 TMEM16A/YFP-H148Q/I152L, iodide quench fluorescence; active compounds read low. B-score at 10 µM. 340,000 compounds, 0.3% hits;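 active = fluorescence-ratio B-score plate-corrected deviation score at least 3 library SD below zero, with starting fluorescence score within 5 deviations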;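 also: channel opened by trigger with iodide after compound preincubation; score built on the fluorescence ratio of max minus min over baseline; more negative score means more quench and so TMEM16A activation or potentiation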
CHT inh: inhibits the human high affinity choline transporter | Q9GZV3 | CHT-expressing cells, membrane potential dye, choline response; active compounds read low | B-score at 10 µM | 310,000 compounds, 0.86% hits | AID 488975;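 active = B-score over 3 SD under the library average, and starting fluorescence ratio not unusually high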;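 also: choline stimulus applied at its EC90 after an EC20 pre-addition; B-score computed on integrated fluorescence ratio after choline addition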
Target sequence (Q9GZV3 whole entry, looked up): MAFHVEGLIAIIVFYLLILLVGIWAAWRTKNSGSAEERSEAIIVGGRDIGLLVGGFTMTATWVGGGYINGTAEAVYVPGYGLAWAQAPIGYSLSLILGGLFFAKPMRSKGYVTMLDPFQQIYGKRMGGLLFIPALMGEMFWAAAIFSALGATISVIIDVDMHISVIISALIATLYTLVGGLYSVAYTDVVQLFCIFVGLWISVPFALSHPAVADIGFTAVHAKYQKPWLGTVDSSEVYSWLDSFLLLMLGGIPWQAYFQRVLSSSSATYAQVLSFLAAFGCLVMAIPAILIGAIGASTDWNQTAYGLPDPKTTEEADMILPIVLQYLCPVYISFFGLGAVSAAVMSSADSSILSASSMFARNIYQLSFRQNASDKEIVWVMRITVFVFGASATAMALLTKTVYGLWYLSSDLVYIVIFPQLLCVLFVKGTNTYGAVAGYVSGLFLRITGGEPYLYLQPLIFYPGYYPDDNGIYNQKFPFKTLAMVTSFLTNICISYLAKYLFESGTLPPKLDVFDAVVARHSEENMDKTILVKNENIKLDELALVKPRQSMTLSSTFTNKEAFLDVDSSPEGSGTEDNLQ
CHT PAM: allosteric activators of human choline transporter CHT; Q9GZV3; CHT-expressing cells, membrane potential dye, choline EC20; active compounds read high; LV-AA mutant CHT in HEK293 cells; B-score at 10 µM; 310,000 compounds, 0.49% hits;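 active = initial fluorescence not abnormally high and integrated response B-score, plate-corrected, over 3 SD above library mean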
TMEM16A reconf: re-confirmation of mouse TMEM16A chloride channel inhibitors | shares compounds with ANO1 block | HEK293 TMEM16A/YFP-H148Q, iodide quench fluorescence; ionomycin added to raise cell calcium | inhibition, % at 10 µM | 2,300 compounds, 39% hits | AID 652189;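 active = mean duplicate percent inhibition, scaled so buffer wells are 0 and the reference blocker 100, over three buffer SD above buffer mean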
HEK293 Ca mobil: calcium mobilization counter-screen hit for TMEM16A inhibitor series; shares compounds with ANO1 block; TMEM16A/YFP HEK293, Fluo4 calcium mobilization; calcium response (% of ionomycin), % at 10 µM; 2,300 compounds, 2% hits; AID 652231;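 active = duplicate-averaged calcium signal over 20% of the ionomycin maximum, relative to buffer baseline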;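 also: each well's signal is peak minus trough fluorescence divided by its pre-addition baseline; 0% = buffer wells and 100% = ionomycin wells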
YFP-HEK293 quench: parental YFP-HEK293 iodide quench counter-screen activity; shares compounds with ANO1 block; ionomycin; YFP ratio F(max-min)/F0 at 10 µM; 2,300 tested, under 10 active; AID 652233;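 active = yellow fluorescent protein signal ratio exceeding the buffer control mean by over 5 SD of those controls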;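 also: ratio is mean of duplicate wells from kinetic YFP trace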
ClC-1 rat inh: rat ClC-1 inhibition, TMEM16A specificity screen | shares compounds with ANO1 block | CHO ClC-1-YFP, iodide influx fluorescence quench; iodide control reads 0, buffer control 100 | ratio percent, % at 10 µM | 2,300 tested, under 10 active | AID 652236;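 active = duplicate-mean ratio percent above the mean of iodide-only control wells, which defines zero, plus 5 of their SD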;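 also: higher percent means stronger block of ClC-1 iodide influx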
* marks the source's active call; other numbers are inactive results; i = inactive; / = not tested or not shown.

SMILES	PKA-R1A activ	ANO1 block	PKA-R2B activ	TMEM16A act	CHT inh	CHT PAM	TMEM16A reconf	HEK293 Ca mobil	YFP-HEK293 quench	ClC-1 rat inh
CCCCN(Cc1ccccc1)S(=O)(=O)c1cc(Br)cc2c1N(C(C)=O)C(C)C2 (configuration not stated)	0	25*	-3	i	i	i	i	i	-0.98	-12
CCN(CC)S(=O)(=O)c1ccc(NC(=O)c2ccc(N(C)S(C)(=O)=O)cc2)cc1	-12	100*	1	i	i	i	20%*	i	-1	-13
COc1cc(OC)c(NC(=O)c2sc3ncn(CC(=O)N4CCN(c5ccccn5)CC4)c(=O)c3c2C)cc1Cl	-4	i	-7	i	i	i	/	/	/	/
O=S(=O)(Nc1nc2ccccc2nc1N1CCN(c2ccccc2F)CC1)c1ccc(Cl)cc1	-5	100*	-1	i	i	i	38%*	i	-0.99	-10
Cc1cc(C(=O)CSc2n[nH]c(-c3ccccc3F)n2)c(C)n1Cc1cccs1	13	100*	0	i	i	i	i	i	-1.1	-4
Cc1ccc(C(=O)c2cc([N+](=O)[O-])ccc2N2CC(C)OC(C)C2)cc1 (configuration not stated)	0	i	-11	i	i	i	/	/	/	/
CCOc1ccc(-n2c(=S)sc3c(=O)[nH]c(SCC(=O)C(C)(C)C)nc32)cc1	-22	100*	-14	i	i	i	34%*	i	-0.98	-17
ONC(=Nc1cccc(C(F)(F)F)c1)c1cccnc1	-7	i	-14	i	i	i	/	/	/	/
CN(CC(=O)Nc1c(Cl)cccc1Cl)CC(=O)N1CCc2ccccc21	-2	/	6	/	/	/	/	/	/	/
CNC(=O)c1sc(N2N=C3/C(=C/c4ccccc4)CCCC3C2c2ccccc2)nc1C (configuration not stated)	-5	100*	-3	i	i	i	46%*	58%*	-0.92	-6
Cc1ccc(C(C)NC(=O)c2c(C)noc2C)cc1C (configuration not stated)	-8	25*	0	i	i	i	i	i	-1	-10
CC(NC(=O)CN(c1ccc(Cl)cc1)S(C)(=O)=O)c1ccccc1 (configuration not stated)	10	i	-5	i	i	i	/	/	/	/
Cc1[nH]c(N=Nc2ccccc2)nc1N=Nc1ccccc1	3	100*	-3	i	i	i	i	i	-1	-8
COc1ccc(C(=O)Nc2nc(-c3cccs3)cs2)cc1	1	100*	2	i	i	i	24%*	i	-1.1	-16
O=C1CNC(=S)N1CCc1ccc(Cl)cc1	1	i	0	i	i	i	/	/	/	/
O=C(CN1C(=O)NC2(CCCCC2)C1=O)N1CCN(S(=O)(=O)c2ccc(F)c(F)c2F)CC1	2	/	-7	i	/	/	/	/	/	/
O=C(CN1CCN(c2nc(-c3ccc(Cl)cc3)cs2)CC1)NCc1ccco1	-1	25*	-5	/	i	i	i	20%*	-0.95	4
Cc1ccccc1-c1cc(C(=O)O)nn1CC1CC(c2cccc([N+](=O)[O-])c2)=NO1 (configuration not stated)	-7	i	1	i	i	i	/	/	/	/
